Screening results as filed in PubChem.
Tau ThT inhib: tau fibrillization inhibition (ThT binding) | P10636 | recombinant tau K18 P301L, heparin-induced fibrillization, ThT fluorescence | Potency, µM (series often up to 57.4 µM), usual class: inhibitors | actives 2.1% (n = 270,000); note: nearly all actives have a fitted effect of over 55% in size
Target sequence (P10636 561-689 P618L limits assumed): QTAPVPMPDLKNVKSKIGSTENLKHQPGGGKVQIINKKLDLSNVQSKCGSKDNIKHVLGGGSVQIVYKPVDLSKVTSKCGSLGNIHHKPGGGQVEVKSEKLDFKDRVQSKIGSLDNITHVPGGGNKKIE
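Heparin-induced (20 uM) aggregation of recombinant human K18 P301L tau, 15 uM unlabeled with 0.24 uM labeled, pH 7 acetate buffer, 6 hr at 37 C with compound. Fibrils quantified by 30 uM ThT fluorescence after 1 hr ambient incubation.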
JMJD2E inh: blocks human JMJD2E demethylase activity; JMJD2E catalytic domain, FDH-coupled NADH fluorescence (FDH is formaldehyde dehydrogenase); Potency, µM (doses to about 57.1 µM), usual class: inhibitors; actives 1.6% (n = 230,000); AID 2147; active = well fitted inhibition curve with a large enough effect, not every such curve was filed as active; inconclusive = small, poorly fitted or top-dose-only effect, or another doubt; inactive = no such curve, though single readings can be large or run the other way; note: nearly all actives have a fitted effect of over 50% in size
Tau fluor cs: counter-screen for tau fibril formation inhibitors; Potency, µM (top dose mostly 57.7 µM); actives 0.93% (n = 280,000); tau K18 P301L (four-repeat tau fragment) Alexa594 fluorescence, heparin fibrillization; AID 1463; note: nearly all actives have a fitted effect of over 55% in size
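Human K18 P301L tau (15 uM unlabeled plus 0.24 uM Alexa 594-labeled, final) in 100 mM sodium acetate pH 7 was mixed with compound and 20 uM heparin and incubated 6 hr at 37 C.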
Tau fibril FP: inhibitors of human tau fibril formation; Potency, µM (series often up to 57.7 µM), usual class: inhibitors; actives 0.39% (n = 280,000); AID 1468; K18 P301L tau heparin fibrillization, Alexa594 FP, 6 h; P10636; note: nearly all actives have a fitted effect of over 55% in size
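Read-out: fluorescence polarization of Alexa 594-labeled tau (0.24 uM), 555 nm excitation, 632 nm emission. Mixtures held 15 uM unlabeled K18 P301L, compound and 20 uM heparin, pH 7 acetate buffer, incubated 6 hr at 37 C.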
NPSR antag: neuropeptide S receptor (human) antagonism, cAMP; actives 1% (n = 220,000); CHO-NPSR cells, cAMP TR-FRET, antagonist mode; Q6W5P4; Potency, µM (series often up to 38.3 µM), hits mostly inhibitors; note: nearly all actives have a fitted effect of over 50% in size
Target sequence (Q6W5P4 whole entry, looked up): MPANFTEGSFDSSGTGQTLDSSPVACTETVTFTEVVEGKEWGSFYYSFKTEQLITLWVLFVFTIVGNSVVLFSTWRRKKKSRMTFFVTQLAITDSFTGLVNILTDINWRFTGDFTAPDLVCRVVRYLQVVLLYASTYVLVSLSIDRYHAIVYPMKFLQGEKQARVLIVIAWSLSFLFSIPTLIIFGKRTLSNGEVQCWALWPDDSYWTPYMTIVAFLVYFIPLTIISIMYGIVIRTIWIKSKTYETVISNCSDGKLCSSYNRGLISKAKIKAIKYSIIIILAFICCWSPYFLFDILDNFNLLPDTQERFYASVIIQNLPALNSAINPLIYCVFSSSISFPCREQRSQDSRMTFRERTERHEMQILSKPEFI
PNC inhibitor: perinucleolar compartment assembly inhibition; PC3M PTB-GFP, PNC prevalence imaging, 16 h; hits give low values; actives 3.1% (n = 140,000); activity change (PNC), negative = inhibition, % at 10 µM; AID 2417;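 active = readout at or below -70, meaning at least 70% loss of cells showing the perinucleolar compartment, a nuclear body marking cancer cells; inconclusive = readout between -30 and a set limit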
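Read-out is percentage of cells bearing a perinucleolar compartment, from automated 20x imaging of fixed, Hoechst-stained PC3M PTB-GFP cells. Cells were seeded 4 h, then exposed 16 h to compound (23 nl of library stock) in duplicate plates.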
Of the large screens only hits and unclear results are named; the others gave an inactive call; [ ] = remark or other dose. Hits are enriched below; roughly 5.1% of the tested compounds scored in any of these assays. Unless noted, calls come from the whole dose curve; as a rule, active = well fitted curve in the direction sought with a large enough effect; inconclusive = small, poorly fitted or top-dose-only effect, or another doubt; inactive = no such curve, though single readings can be large; an effect the other way counts as inactive or inconclusive.

COC(=O)C1CC(=O)c2ccsc2C1 (stereo not given)	PNC inhibitor -109.0
CCc1ccc(C2=C(C)C(N3CCC(C(=O)Nc4ccc(F)cc4)CC3)=NS2(=O)=O)cc1	none (no result: JMJD2E inh, NPSR antag, PNC inhibitor)
OC1(c2cccc(C(F)(F)F)c2)CCN(c2ncnc3c2[nH]c2ccc(F)cc23)CC1	Tau ThT inhib inconclusive, JMJD2E inh inconclusive, Tau fluor cs inconclusive, NPSR antag 12.6µM
CCCCN(CC)S(=O)(=O)c1ccc(C(=O)N(CCCN(C)C)c2nc3cc(C)cc(C)c3s2)cc1	Tau ThT inhib inconclusive, NPSR antag 10µM (no result: PNC inhibitor)
COc1cc(NC(=O)C(Cc2ccccc2)NS(=O)(=O)c2cccs2)cc(OC)c1 (stereo not given)	Tau fibril FP inconclusive (no result: JMJD2E inh, NPSR antag, PNC inhibitor)
Cc1cc(C)n(CC(=O)N2c3ccccc3Sc3ccc(C(F)(F)F)cc32)n1	PNC inhibitor -113
CCOc1cccc(/C=N/NC(=S)Nc2cc(S(=O)(=O)N3CCOCC3)ccc2N2CCOCC2)c1O	JMJD2E inh 32µM, Tau fluor cs inconclusive, Tau fibril FP inconclusive, PNC inhibitor inconclusive
O=C(CNC(=O)c1ccco1)OCc1ccc(C(=O)c2ccccc2)cc1	none (no result: PNC inhibitor)
O=C(Nc1ccccc1Br)C1CCCN(S(=O)(=O)c2cccc3nsnc23)C1 (stereo not given)	none (no result: JMJD2E inh, NPSR antag, PNC inhibitor)
Cc1c(O)nc(SCC(=O)Nc2ccc3c4c(cccc24)CC3)n(-c2ccccc2)c1=O	PNC inhibitor -113
O=C(/C=N/O)NCCCCNC(=O)/C=N/O	Tau fibril FP inconclusive (no result: JMJD2E inh, NPSR antag, PNC inhibitor)
NNC(=O)c1n[nH]c(=O)c2ccccc12	none (no result: Tau ThT inhib, PNC inhibitor)
O=C1/C(=N\S(=O)(=O)c2cccs2)C([n+]2ccccc2)=C([O-])c2ccccc21	Tau ThT inhib inconclusive, JMJD2E inh inconclusive, Tau fluor cs inconclusive, Tau fibril FP inconclusive (no result: PNC inhibitor)
O=C(NNC(=S)NC(=O)c1sc2ccccc2c1Cl)c1ccc(Cl)cc1	Tau ThT inhib 14µM
COc1ccccc1-c1nnc(SCC(=O)c2ccc(Cl)cc2)n1-c1ccccc1	none (no result: JMJD2E inh, NPSR antag, PNC inhibitor)
Cc1[nH][nH]c(=O)c1C(c1ccc(-c2ccccc2C(=O)O)o1)c1c(C)[nH][nH]c1=O	Tau ThT inhib 11µM, Tau fibril FP inconclusive (no result: PNC inhibitor)
COC(=O)c1cccc(Nc2c(-c3ccc(SC)cc3)nc3nc[nH]n23)c1	Tau ThT inhib inconclusive, Tau fluor cs inconclusive (no result: JMJD2E inh, NPSR antag, PNC inhibitor)
N#Cc1ccccc1NC(=O)C(=O)NCC(c1cccnc1)N1CCN(c2ccccc2)CC1 (stereo not given)	Tau fluor cs inconclusive (no result: JMJD2E inh, NPSR antag, PNC inhibitor)
CN1CCS/C1=C/C=C1/SC(=S)N(Cc2ccccc2)C1=O	none
Cc1cc2ccccc2n1CCNC(=O)Cc1cccc2ccccc12	Tau ThT inhib inconclusive, JMJD2E inh inconclusive, Tau fibril FP inconclusive, NPSR antag inconclusive, PNC inhibitor -108.4
NC(=O)NC(=O)COC(=O)c1ccc(Cl)c(S(=O)(=O)N(Cc2ccccc2)c2ccc(Cl)cc2)c1	Tau fluor cs inconclusive, Tau fibril FP 11µM, NPSR antag inconclusive
Cc1csc2nc(COc3ccc(NC(=O)COc4ccccc4F)cc3)cc(=O)n12	none (no result: JMJD2E inh, NPSR antag, PNC inhibitor)
Cc1cc(NC(=O)c2sc(Nc3cccc(C(F)(F)F)c3)nc2N)no1	Tau ThT inhib 11µM, Tau fluor cs 18µM[quencher], Tau fibril FP inconclusive, PNC inhibitor inconclusive
NC(=O)CSc1nnc2n(-c3ccccc3)c(=O)c3c4c(sc3n12)CCCCC4	NPSR antag inconclusive, PNC inhibitor -81
COC(=O)C1=C(C)[C@H](O)[C@@H](C)[C@](C)(c2cc(OC)c(C)c(OC)c2COc2ccccc2)O1	none (no result: NPSR antag, PNC inhibitor)
COc1cccc(-c2nnc(SCC(=O)NC3CCCCC3)o2)c1	Tau ThT inhib inconclusive (no result: JMJD2E inh, NPSR antag, PNC inhibitor)
Cc1ccc2c(c1)c1c(c(=O)n(-c3ccccc3)c(=O)n1CC(=O)NCCC1=CCCCC1)n2C	none (no result: JMJD2E inh, NPSR antag, PNC inhibitor)
COc1ccccc1CN1CCN(C2CCN(C(=O)Nc3ccccc3)CC2)C(=O)C1=O	none (no result: JMJD2E inh, NPSR antag, PNC inhibitor)
Cc1c(-n2c(SCC(=O)O)nnc2-c2ccccc2Cl)c(=O)n(-c2ccccc2)n1C	JMJD2E inh inconclusive, Tau fibril FP inconclusive, PNC inhibitor -97
Cc1cc(OCC(=O)C(C)(C)C)c2c(C)c(C)c(=O)oc2c1	JMJD2E inh inconclusive, PNC inhibitor -100
Cc1cnc(C(=O)Nc2nccs2)cn1	JMJD2E inh inconclusive
Oc1cccc(NC(=S)N=Nc2c(O)[nH]c3ccc(Br)cc23)c1	Tau ThT inhib 6.3µM, Tau fluor cs 11µM[quencher] (no result: PNC inhibitor)
Cc1ccc(NC(=O)C(=O)NCC(c2cccnc2)N2CCc3ccccc32)cc1Cl (stereo not given)	none (no result: JMJD2E inh, NPSR antag, PNC inhibitor)
CCn1c(-c2ccc(C)cc2)n[nH]c1=S	none
Cc1cccc(NC(=O)C(=O)NCC(c2cccnc2)N2CCc3ccccc32)c1C (stereo not given)	none (no result: JMJD2E inh, NPSR antag, PNC inhibitor)
